RVFV N-RNA inh = inhibitors of RVFV nucleoprotein–RNA binding, primary screen, biochemical, fluorescence polarization; RVFV N-RNA binding; hits give low values; % bound, % (no concentration beside the values); P21700; 0.1% of 20,000 active; AID 651828, 2012; in the data active = % bound below about 75%
Target sequence (P21700 whole entry, looked up): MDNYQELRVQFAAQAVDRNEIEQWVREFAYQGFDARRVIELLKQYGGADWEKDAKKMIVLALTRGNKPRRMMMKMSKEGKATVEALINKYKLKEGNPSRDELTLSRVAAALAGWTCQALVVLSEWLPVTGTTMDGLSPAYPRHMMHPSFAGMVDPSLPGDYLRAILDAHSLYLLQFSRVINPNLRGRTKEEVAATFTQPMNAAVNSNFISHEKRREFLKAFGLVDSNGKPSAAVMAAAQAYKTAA
* hit, by the source's call. The full list was thinned out, with hits kept by preference.

SMILES	RVFV N-RNA inh
CC1SC(c2ccccc2)NC1=O (stereo not drawn)	87
CCOC(=O)c1c(C)c(C(=O)N2CC(C)CC(C)C2)c(C)n1C (stereo not drawn)	98
O=C1Nc2ccccc2/C1=C\c1c(Cl)[nH]c2ccccc12	103
Cc1oc(-c2cccc(C(F)(F)F)c2)cc1CO	94
Cc1noc(C)c1S(=O)(=O)N1CCCC1	90
CS(=O)(=O)Nc1ccc(/C(N)=N/OC(=O)Nc2ccccc2)cc1	101
Cn1nnnc1SCc1ccccc1	97
COc1ccc(O)cc1	99
N#C/C(=C\c1cn(Cc2ccccc2)c2ccccc12)C(=O)Nc1ccccc1O	99
C(=C\c1cccs1)/C1=NN(c2ccccc2)C(c2cccs2)C1 (stereo not drawn)	96
CC1OC(C)C2Cc3ccccc3C2O1 (stereo not drawn)	103
Cc1cc(-c2nc3ncccc3o2)ccc1NC(=O)c1ccccc1	92
CC(C)n1c(NC(=O)Nc2ccccc2)c2ccccc2nc1=O	91
Cc1ccc(C2N(Cc3ccccc3)CCCN2Cc2ccccc2)o1	93
CCn1c2ccccc2c2cc(C3C(C(=O)OC)=C(C)NC4=C3C(=O)CC(c3ccco3)C4)ccc21 (stereo not drawn)	106
S=C=NCCn1ccc2ccccc21	97
O/N=C/c1cn(CC(O)COc2ccc(Cl)cc2)c2ccccc12 (stereo not drawn)	95
CCCCC(C(=O)O)N1C(=O)/C(=C/c2cccnc2)SC1=S (stereo not drawn)	96
CC1(C)CN=C(NCCNC2=NCC(C)(C)S2)S1	96
Cc1nnc(C)n1N1C(=O)c2cccc3cccc(c23)C1=O	88
CCOC(=O)C1C(=O)OC(C)(C)C1C(=O)OCC (stereo not drawn)	97
CC(C)c1ccc(NC2=CC(=O)CCC2)cc1	95
C/C(=N\OC(=O)c1ccco1)c1ccccc1O	94
O=C(NC1CC1)c1cc2c(ccc3ccccc32)oc1=O	95
CCC(=O)Nc1ccc(-c2ccc3nncn3n2)cc1	96
SMILES	RVFV N-RNA inh
Cc1ccc(C(CN2CCOCC2)c2nc(-c3ccccc3)nn(CN3CCOCC3)c2=O)cc1 (stereo not drawn)	92
CSc1ccc2nnc(CCNC(=O)c3ccccc3)n2n1	90
NC(CO)C(=O)NNCc1ccc(O)c(O)c1O (stereo not drawn)	85
CCN(CC)Cc1c(O)ccc2cc(-c3ccc(OC)c(OC)c3)c(=O)oc12	93
CCCC(CCC)(C(=O)O)C(=O)O	100
CC1(C)C/C(=N/O)c2cc3c(nc2C1)CC(C)(C)C/C3=N\O	97
CC1CCN(CCCC(=O)c2ccc(F)cc2)CC1	96
CSc1nnc(C)c(=O)n1N	96
O=C(CCCN1CCC(O)(c2ccc(Cl)cc2)CC1)c1ccc(F)cc1	101
CCOC(=O)N1CCN(Cc2sccc2C)CC1	95
O=C(O)CSc1nnc2n1-c1ccc(Cl)cc1NN2	56*
COC(=O)c1cc(-c2ccc(OC)cc2)n[nH]1	89
O=C(NCCN1CCOCC1)c1cccc2c1OCCCO2	97
CS(=O)(=O)N(CC(N)=O)C1CCCCC1	98
Cc1ccc(N2C(=O)c3cccc4c(N5CCN(C)CC5)ccc(c34)C2=O)c2cccnc12	55*
CCOC(=O)N1CCN(Cn2nc(-c3ccc(Cl)cc3)n(Cc3ccccc3)c2=S)CC1	98
Cn1c(SCc2ccccc2Cl)nnc1C(O)C(O)c1nnc(SCc2ccccc2Cl)n1C (stereo not drawn)	101
C#CCN1C(=O)S/C(=C/c2ccc(N3CCCCC3)cc2C)C1=O	111
CCN(CC)Cc1c(O)ccc2c1O/C(=C\c1ccccc1Cl)C2=O	51*
CCOC(=O)/C(C#N)=C/N1CCCC1c1cccs1 (stereo not drawn)	92
Cc1ccc(N/N=C(\C#N)C(=O)c2cc(C)nn2C(C)(C)C)cc1	98
O=C1C=C(O)c2cccc3cccc1c23	45*
CCN(C(=O)c1ccc(Cl)cc1)c1ccccc1C	101
CSc1ccc(S(=O)(=O)NCCc2ccccc2)cc1	91
CC1(C)C(=O)C2(C(=O)NCCc3ccccc3)CCC1C2 (stereo not drawn)	97
SMILES	RVFV N-RNA inh
Cc1cc(=O)[nH]c(SCCC(=O)O)n1	92
CC1SC(C)C(=O)N(CC(=O)Nc2ccccc2F)C1=O (stereo not drawn)	102
NS(=O)(=O)c1ccc(N/C=C2/CCCCC2=O)cc1	96
COC(=O)Nc1sc(Cc2ccccc2)cc1C(N)=O	98
COc1ccc(/C=C2\C(=O)NC(=O)N(C)C2=O)cc1	92
C=CCn1ccn(-c2ccc(OCC)cc2)c(=O)c1=O	107
CN(C)c1ccc(C(=S)N2CCN(C(N)=S)CC2)cc1	104
CCC(=O)Nc1ccc(N2CCCCS2(=O)=O)cc1	95
O=C1C2C3c4ccccc4C(c4ccccc43)C2C(=O)N1/N=C/c1ccco1 (stereo not drawn)	102
O=C1c2cccc3c(Cl)ccc(c23)C(=O)N1c1ccccn1	89
NC(CO)C(=O)N/N=C/c1ccc(O)c(O)c1O (stereo not drawn)	51*
CC1(C)Cn2c(nnc2-c2ccccc2)S1	92

Bioassay records deposited in PubChem by ICCB-Longwood Screening Facility, Harvard Medical School.
